# From PubChem BioAssay
# Results filed as inconclusive are left out. Activity calls are given as the source filed them.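 The calls were made as follows, unless noted: active = viability at or below 27.92% in each of two runs, the all-compound median minus 4 SD; inconclusive = no clear call, values can overlap the other calls; inactive = the rest.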
# Assays:
# [1] = reduced viability of SK-BR-3 breast cancer cells – cell-based, 24 h, human, pilot screen (AID 572;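 active = viability at or below 10% of carrier control in both of two separate runs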;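 also: compound exposure lasted between 18 and 24 h rather than exactly 24 h; 100% = carrier-treated control wells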); settings: SK-BR-3 viability, CellTiter-Glo luminescence, at 10 µM, stronger effect = lower value
# [2] = HUVEC growth inhibition – cell-based, human, primary screen (AID 575;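 active = viability at or below 30% in both replicate assays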;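 also: 100% = median of untreated cell wells with 0.1% DMSO on each plate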); settings: HUVEC proliferation, CellTiter-Glo luminescence, 72 h; at 10 µM; stronger effect = lower value
# [3] = H69AR cell proliferation blockers – human, duplicate replicates, primary screen (AID 580;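 active = viability at or under a set limit in both replicates, limit being median viability minus 3 SD, cut at about 48% in these data, passing the limit was not always enough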;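 also: 100% = mean luminescence of untreated wells and 0% = no signal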); settings: H69AR lung tumor cells viability, ATP luminescence, 72 h; at 10 µM; stronger effect = lower value
# [4] = MRP1 drug-resistance reversers in H69AR cells – cell-based, doxorubicin co-treatment, pilot screen (AID 601;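 active = viability loss from added drug above about 55%, and viability with drug at most 40%, in both replicates, limit read from the data, passing the limit was not always enough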); settings: CellTiter-Glo, 72 h, at 10 µM; for differential viability (reversal): stronger effect = higher value
# [5] = yeast transport mutant growth inhibition pilot in 384-well plates, post-Golgi transport modulator project (AID 636; in the data active = inhibition above about 31%); settings: absorbance 615 nm, about 18 h, stronger effect = higher value
# [6] = growth suppression of yeast trafficking mutant, preliminary HTS, modulators of trafficking downstream of Golgi apparatus project, 1536-format plate, OD 615 nm (AID 637; in the data active = inhibition above about 30%); settings: yeast transport mutant growth, absorbance 615 nm, 18 h; stronger effect = higher value
# [7] = S. cerevisiae growth inhibition in permissive medium (OD615), pilot counter-assay for S. cerevisiae lifespan shortening project, permissive growth control (AID 705;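 active = growth inhibition above 25% in both replicates, a cutoff set 3 SD above the mean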); settings: OD615, 24 h, at 10 µM, stronger effect = higher value
# [8] = S. cerevisiae growth inhibition in restrictive medium, OD615, pilot screen, restrictive growth control, yeast lifespan reduction project (AID 706;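 active = growth inhibition above a set limit, 3 SD over mean compound inhibition, in both replicates, cut at about 43% in these data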;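 also: modified DeaD lifespan yeast strain shifted to restrictive glucose medium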); settings: OD615, 48 h, at 10 µM, stronger effect = higher value
# [9] = doxorubicin toxicity protection in MRP-1 cells – H69AR cells, CellTiter-Glo, duplicate, MRP-1 activator project, pilot screen (AID 807;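 active = viability increase at or above a cutoff of the median across tested compounds plus 3 SD, cut at about 8.5% in these data, passing the limit was not always enough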;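 also: compound pretreatment 18-22 h then 72 h combined with doxorubicin; 0% = doxorubicin alone and 100% = vehicle without doxorubicin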); settings: H69AR viability with doxorubicin, CellTiter-Glo luminescence; at 10 µM; stronger effect = higher value
# [10] = viability of HCT116 without oncogenic beta-catenin – human colon tumor cells, pilot screen (AID 823;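 active = cell viability at or below a set limit in both duplicate runs, the limit being the all-compound median minus 4 SD, cut at about 23% in these data, passing the limit was not always enough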;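 also: 0% = wells killed by 20 µM Hyamine and 100% = untreated DMSO cell wells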); settings: HCT116 beta-catenin knockout viability, CellTiter-Glo, 60 h; at 10 µM; stronger effect = lower value
# [11] = viability of PTEN-null HCT116 cells – cell-based, HCT116 clonal line, CellTiter-Glo, pilot screen (AID 824); settings: HCT116 PTEN-deleted viability, 60 h, at 10 µM, stronger effect = lower value;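 also: 0% = 20 µM Hyamine control and 100% = vehicle cell control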
# [12] = RAM pathway blockade in budding yeast – dse1pr::URA3 reporter, 5-FOA selection, pilot screen (AID 869;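 active = inhibition over a set limit, the all-compound mean plus 3 SD, in both replicate runs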;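 also: 0% = DMSO wells with no growth and 100% = 10 µM 1-NA-PP1 with full growth; RAM network block rescues cells from 5-FOA so hits raise OD615 growth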); settings: S. cerevisiae dse1pr::URA3 5-FOA growth, OD615, 2 d; at 10 µM; stronger effect = higher value; strain carries analog-sensitive mutant Cbk1 kinase
# [13] = RAM signaling pathway blockade in yeast – S. cerevisiae, Pdr1DBD-CYC8 efflux-inhibited sensitized strain, primary screen (AID 1298;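 active = RAM network inhibition above 8.4% in each of two replicates, 3 SD over the compound average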;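 also: 0% = DMSO untreated cells without growth and 100% = 10 µM 1-NA-PP1 full growth; higher means more yeast growth rescued from 5-FOA killing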); settings: S. cerevisiae cbk1-as DSE1-URA3 strain, 5-FOA growth OD615, 2 d; at 50 µM; stronger effect = higher value
# [14] = H69AR cells + 2 uM doxorubicin, measured here: viability with 2 uM doxorubicin, stronger effect = lower value
# [15] = H69AR cells, compound alone cytotoxicity
Compound,viability [1],viability [2],viability [3],differential viability (reversal) ([4]; H69AR cells + 2 uM doxorubicin),"viability [4, 14] [%]","viability [4, 15] [%]",inhibition [5],inhibition [6],growth inhibition [7],growth inhibition [8],viability increase [9],viability [10],viability [11],inhibition [12],RAM network inhibition [13]
Cc1cc(C)n2c(SCC(=O)Nc3cc(C)on3)nnc2n1,91.5% (inactive),104% (inactive),101% (inactive),21.3% (inactive),79.2,101,-4.19% (inactive),5.71% (inactive),-7.78% (inactive),-16.6% (inactive),1.73% (inactive),102% (inactive),97.2% (inactive),1.88% (inactive),3.63% (inactive)
CCn1c(C(C#N)/C(=N\S(=O)(=O)c2cccs2)c2ccccc2)nc2ccccc21 (stereo not drawn),112% (inactive),96.2% (inactive),81.7% (inactive),-12.6% (inactive),94.3,81.7,0.26% (inactive),-1.15% (inactive),-26.8% (inactive),-15% (inactive),-3.19% (inactive),87.4% (inactive),90.2% (inactive),1.55% (inactive),5.16% (inactive)
CCOC(=O)N1CCN(C(=O)c2cnn(-c3ccccc3)c2NC(=O)c2ccccc2F)CC1,102% (inactive),98.8% (inactive),92% (inactive),12% (inactive),80,92,-4% (inactive),-0.73% (inactive),0.625% (inactive),-2.95% (inactive),-1.55% (inactive),99.4% (inactive),102% (inactive),-0.065% (inactive),1.56% (inactive)
O=C(CN1CCN(Cc2ccccc2)CC1)NCC1COc2ccccc2O1 (stereo not drawn),108% (inactive),110% (inactive),93.2% (inactive),6.56% (inactive),86.6,93.2,-2.53% (inactive),-4.73% (inactive),-1.31% (inactive),-5.58% (inactive),-1.29% (inactive),93.6% (inactive),96.9% (inactive),-0.145% (inactive),2.61% (inactive)
Cc1cc(=O)oc2cc(OCC#N)ccc12,112% (inactive),92.1% (inactive),99.4% (inactive),6.12% (inactive),93.3,99.4,-5.07% (inactive),1.33% (inactive),-4.47% (inactive),-4.6% (inactive),1.11% (inactive),106% (inactive),96.1% (inactive),0.155% (inactive),3.55% (inactive)
CC(=O)Nc1nnc(SCC(=O)NCC2CCCO2)s1 (stereo not drawn),70% (inactive),105% (inactive),96.3% (inactive),3.56% (inactive),92.7,96.3,0.27% (inactive),7.64% (inactive),-2.62% (inactive),2.21% (inactive),-1.36% (inactive),100% (inactive),88.6% (inactive),0.925% (inactive),-0.72% (inactive)
CCOC(=O)c1cc(NC(=O)SCC(=O)O)c(C)nc1C,82% (inactive),123% (inactive),88.1% (inactive),2.72% (inactive),85.4,88.1,2.34% (inactive),-1.64% (inactive),0.31% (inactive),0.73% (inactive),2.31% (inactive),96.1% (inactive),101% (inactive),0.56% (inactive),0.38% (inactive)
COc1ccc(NC(=O)CC2CCCCC2)cc1OC,96% (inactive),94.6% (inactive),103% (inactive),12.8% (inactive),90.2,103,-6% (inactive),-1.09% (inactive),-9.11% (inactive),-10.4% (inactive),-0.97% (inactive),96.3% (inactive),93.4% (inactive),2.6% (inactive),6.64% (inactive)
O=C(CCn1[nH]c(=O)c2ccccc2c1=O)NCCO,78% (inactive),118% (inactive),89.3% (inactive),-2.56% (inactive),91.9,89.3,-7.07% (inactive),-7.27% (inactive),-16.2% (inactive),-13.6% (inactive),-0.03% (inactive),102% (inactive),102% (inactive),0.26% (inactive),0.2% (inactive)
O=C(CCNS(=O)(=O)c1cccs1)Nc1ccccc1F,81% (inactive),121% (inactive),108% (inactive),8.57% (inactive),99.2,108,-6.49% (inactive),0.55% (inactive),-26.3% (inactive),-12.8% (inactive),-0.31% (inactive),90.8% (inactive),92.8% (inactive),0.805% (inactive),2.55% (inactive)
O=C(O)CC(C(=O)Nc1cccc(C(F)(F)F)c1)C1CCCO1 (stereo not drawn),76% (inactive),108% (inactive),97.6% (inactive),3.26% (inactive),94.3,97.6,-3.33% (inactive),-8% (inactive),-10.5% (inactive),-6.54% (inactive),1.01% (inactive),104% (inactive),100% (inactive),-0.115% (inactive),2.56% (inactive)
COCCN1C=C(C(=O)OC)C(c2cc3c(cc2Br)OCO3)C(C(=O)OC)=C1,97% (inactive),89.2% (inactive),84.5% (inactive),3.38% (inactive),81.2,84.5,-4.13% (inactive),-1.09% (inactive),-12.8% (inactive),-14.6% (inactive),-1.16% (inactive),58.3% (inactive),58.6% (inactive),0.41% (inactive),0.62% (inactive)
Cc1ccc(C(=O)Nc2c(C(=O)N3CCOCC3)cnn2-c2ccccc2)cc1,103% (inactive),94.5% (inactive),91.8% (inactive),16.5% (inactive),75.3,91.8,-4.27% (inactive),-2.91% (inactive),-7.86% (inactive),-9.73% (inactive),-1.89% (inactive),103% (inactive),102% (inactive),0.475% (inactive),-1.3% (inactive)
Cc1onc(-c2ccccc2)c1C(=O)NCc1cccnc1,102% (inactive),100% (inactive),99.4% (inactive),9.66% (inactive),89.7,99.4,-3.33% (inactive),3.09% (inactive),-14% (inactive),-11.6% (inactive),-1.32% (inactive),98.2% (inactive),95.8% (inactive),2.08% (inactive),1.71% (inactive)
Cn1c(CSc2nc3ccccc3s2)nnc1SCC(=O)NCCN1CCOCC1,75% (inactive),97.6% (inactive),98.5% (inactive),-3.51% (inactive),102,98.5,2.67% (inactive),10% (inactive),7.95% (inactive),32.4% (inactive),-3.43% (inactive),92.9% (inactive),86.7% (inactive),0.27% (inactive),3.17% (inactive)
CC1(C)CC2CC(C)(CN2S(=O)(=O)c2ccc(N)cc2)C1 (stereo not drawn),120% (inactive),99.6% (inactive),89.4% (inactive),8.43% (inactive),80.9,89.4,-8.93% (inactive),-8.36% (inactive),-0.15% (inactive),8.29% (inactive),-2.62% (inactive),88% (inactive),87.6% (inactive),0.505% (inactive),9.14% (inactive)
O=C(CCC(=O)OCC(=O)c1ccccc1)NC1CCCCC1,68% (inactive),108% (inactive),101% (inactive),14.9% (inactive),86.1,101,-7.33% (inactive),-5.82% (inactive),-6.58% (inactive),-5.45% (inactive),-0.49% (inactive),93.6% (inactive),95.6% (inactive),-0.295% (inactive),5.37% (inactive)
Cc1cc(NC(=O)CS(=O)(=O)c2cn(Cc3ccccc3Cl)c3ccccc23)no1,92% (inactive),79.2% (inactive),92.1% (inactive),11.1% (inactive),81,92.1,-5.2% (inactive),5.82% (inactive),-4.35% (inactive),-0.555% (inactive),-2.24% (inactive),,47.8% (inactive),2.17% (inactive),3.11% (inactive)
Cc1cccc(OCC(=O)Nc2ccc(N3CCCC3)cc2)c1C,112% (inactive),88.2% (inactive),,-3.12% (inactive),59.7,56.5,-9.2% (inactive),1.64% (inactive),15.7% (inactive),14.8% (inactive),-3.79% (inactive),72.4% (inactive),84.8% (inactive),2.95% (inactive),5.36% (inactive)
